A short description of test [1]: binders of probe aFSTL3 on microarray, primary screen, stem cell growth factor project, biochemical, small-molecule microarray, fluorescence 635/667 (AID 1064).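 Also: measures binding of the biotinylated anti-FSTL3 antibody to printed compounds.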 Conditions: higher = more signal.
Test [2] can be described thus: binders from COS7 lysate, DM2A8 probe, primary screen, torsin A project, cell lysate, small-molecule microarray, fluorescence 635/667 (AID 1065). Conditions: higher = more signal, COS7 lysate expressing mutant human TOR1A.
Test [3] can be described thus: binders of probe aFGF2 on microarray, primary screen, stem cell growth factor project, biochemical, small-molecule microarray, fluorescence 635/667 (AID 1067).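 Also: measures binding of biotinylated aFGF2 protein to printed compounds on slides; z-score merges feature fluorescence and signal-to-noise across triplicate slides.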 To be noted: higher = more signal.
Test [4] in a line: binders of probe aFGF10 on microarray, primary screen, stem cell growth factor project, biochemical, small-molecule microarray, fluorescence 635/667 (AID 1071).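 Also: score merges 667 nm spot intensity and signal to noise from triplicate slides.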 To be noted: higher = more signal.
For test [5], the target named is Neurogenic locus notch homolog protein 2 (Homo sapiens) (UniProt Q04721). The experiment in a line: Notch2 binders on small-molecule microarrays, primary screen, biochemical, small-molecule microarray, 635 nm fluorescence, stem cell growth factors (AID 1073). Conditions: Notch2 binding, higher = more signal.
In test [6] the target is Pro-neuregulin-1, membrane-bound isoform (Homo sapiens) (UniProt Q02297). The experiment in a line: NRG1 binders on small-molecule microarrays, primary screen, psychiatric disease protein project, biochemical, small-molecule microarray, fluorescence 635/667 (AID 1075).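 Also: score combines 667 nm spot fluorescence with signal to noise.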 Conditions: NRG1 binding, 635 nm fluorescence, higher = more signal.
The subject of test [7] is Neuregulin-1 EGF-like domain. The experiment in a line: binders of neuregulin-1 EGF-like domain, primary screen, biochemical, small-molecule microarray, 635 nm fluorescence (AID 1081).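 Also: binding of the protein to compounds printed on small-molecule microarray slides.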 To be noted: small-molecule microarray binding, higher = more signal.
A short description of test [8]: FRG1 promoter luciferase signal modulators, primary screen, FRG1 inhibition for FSHD, cell-based, C2C12 myotubes, firefly/Renilla luciferase, luminescence (AID 1084). Conditions: higher = more signal, called active from +8 up or from −8 down.
Test [9] in a line: binders of probe aFST on microarray, primary screen, stem cell growth factor project, biochemical, small-molecule microarray, fluorescence 635/667 (AID 1086).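 Also: score merges 667 nm fluorescence with signal-to-noise of each printed compound spot.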 To be noted: higher = more signal.
Test [10] is described as follows: binders of probe aHhip on microarray, primary screen, stem cell growth factor project, biochemical, small-molecule microarray, fluorescence 635/667 (AID 1087).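 Also: score merges spot fluorescence at 667nm with spot signal to noise ratio.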 Conditions: higher = more signal.

Activity calls are given as the source filed them.

Chain of Pro-neuregulin-1, membrane-bound isoform (Homo sapiens) (Q02297 whole entry, looked up, the tested form may be a part, canonical isoform): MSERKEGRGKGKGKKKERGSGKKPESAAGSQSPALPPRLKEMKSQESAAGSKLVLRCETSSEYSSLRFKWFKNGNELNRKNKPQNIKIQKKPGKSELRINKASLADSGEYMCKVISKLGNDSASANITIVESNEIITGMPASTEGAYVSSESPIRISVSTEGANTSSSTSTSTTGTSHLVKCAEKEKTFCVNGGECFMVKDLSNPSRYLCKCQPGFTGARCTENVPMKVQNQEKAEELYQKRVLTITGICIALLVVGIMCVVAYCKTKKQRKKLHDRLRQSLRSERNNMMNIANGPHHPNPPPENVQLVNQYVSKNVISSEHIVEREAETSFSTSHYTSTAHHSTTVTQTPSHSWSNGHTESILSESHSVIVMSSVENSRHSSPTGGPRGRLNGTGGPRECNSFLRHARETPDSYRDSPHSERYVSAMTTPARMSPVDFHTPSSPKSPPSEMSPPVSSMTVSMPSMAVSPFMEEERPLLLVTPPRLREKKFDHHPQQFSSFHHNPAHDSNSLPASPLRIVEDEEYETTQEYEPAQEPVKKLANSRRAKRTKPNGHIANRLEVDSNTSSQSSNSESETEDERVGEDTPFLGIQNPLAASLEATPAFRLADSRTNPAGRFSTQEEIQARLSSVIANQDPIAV
Chain of Neurogenic locus notch homolog protein 2 (Homo sapiens) (Q04721 whole entry, looked up, canonical isoform): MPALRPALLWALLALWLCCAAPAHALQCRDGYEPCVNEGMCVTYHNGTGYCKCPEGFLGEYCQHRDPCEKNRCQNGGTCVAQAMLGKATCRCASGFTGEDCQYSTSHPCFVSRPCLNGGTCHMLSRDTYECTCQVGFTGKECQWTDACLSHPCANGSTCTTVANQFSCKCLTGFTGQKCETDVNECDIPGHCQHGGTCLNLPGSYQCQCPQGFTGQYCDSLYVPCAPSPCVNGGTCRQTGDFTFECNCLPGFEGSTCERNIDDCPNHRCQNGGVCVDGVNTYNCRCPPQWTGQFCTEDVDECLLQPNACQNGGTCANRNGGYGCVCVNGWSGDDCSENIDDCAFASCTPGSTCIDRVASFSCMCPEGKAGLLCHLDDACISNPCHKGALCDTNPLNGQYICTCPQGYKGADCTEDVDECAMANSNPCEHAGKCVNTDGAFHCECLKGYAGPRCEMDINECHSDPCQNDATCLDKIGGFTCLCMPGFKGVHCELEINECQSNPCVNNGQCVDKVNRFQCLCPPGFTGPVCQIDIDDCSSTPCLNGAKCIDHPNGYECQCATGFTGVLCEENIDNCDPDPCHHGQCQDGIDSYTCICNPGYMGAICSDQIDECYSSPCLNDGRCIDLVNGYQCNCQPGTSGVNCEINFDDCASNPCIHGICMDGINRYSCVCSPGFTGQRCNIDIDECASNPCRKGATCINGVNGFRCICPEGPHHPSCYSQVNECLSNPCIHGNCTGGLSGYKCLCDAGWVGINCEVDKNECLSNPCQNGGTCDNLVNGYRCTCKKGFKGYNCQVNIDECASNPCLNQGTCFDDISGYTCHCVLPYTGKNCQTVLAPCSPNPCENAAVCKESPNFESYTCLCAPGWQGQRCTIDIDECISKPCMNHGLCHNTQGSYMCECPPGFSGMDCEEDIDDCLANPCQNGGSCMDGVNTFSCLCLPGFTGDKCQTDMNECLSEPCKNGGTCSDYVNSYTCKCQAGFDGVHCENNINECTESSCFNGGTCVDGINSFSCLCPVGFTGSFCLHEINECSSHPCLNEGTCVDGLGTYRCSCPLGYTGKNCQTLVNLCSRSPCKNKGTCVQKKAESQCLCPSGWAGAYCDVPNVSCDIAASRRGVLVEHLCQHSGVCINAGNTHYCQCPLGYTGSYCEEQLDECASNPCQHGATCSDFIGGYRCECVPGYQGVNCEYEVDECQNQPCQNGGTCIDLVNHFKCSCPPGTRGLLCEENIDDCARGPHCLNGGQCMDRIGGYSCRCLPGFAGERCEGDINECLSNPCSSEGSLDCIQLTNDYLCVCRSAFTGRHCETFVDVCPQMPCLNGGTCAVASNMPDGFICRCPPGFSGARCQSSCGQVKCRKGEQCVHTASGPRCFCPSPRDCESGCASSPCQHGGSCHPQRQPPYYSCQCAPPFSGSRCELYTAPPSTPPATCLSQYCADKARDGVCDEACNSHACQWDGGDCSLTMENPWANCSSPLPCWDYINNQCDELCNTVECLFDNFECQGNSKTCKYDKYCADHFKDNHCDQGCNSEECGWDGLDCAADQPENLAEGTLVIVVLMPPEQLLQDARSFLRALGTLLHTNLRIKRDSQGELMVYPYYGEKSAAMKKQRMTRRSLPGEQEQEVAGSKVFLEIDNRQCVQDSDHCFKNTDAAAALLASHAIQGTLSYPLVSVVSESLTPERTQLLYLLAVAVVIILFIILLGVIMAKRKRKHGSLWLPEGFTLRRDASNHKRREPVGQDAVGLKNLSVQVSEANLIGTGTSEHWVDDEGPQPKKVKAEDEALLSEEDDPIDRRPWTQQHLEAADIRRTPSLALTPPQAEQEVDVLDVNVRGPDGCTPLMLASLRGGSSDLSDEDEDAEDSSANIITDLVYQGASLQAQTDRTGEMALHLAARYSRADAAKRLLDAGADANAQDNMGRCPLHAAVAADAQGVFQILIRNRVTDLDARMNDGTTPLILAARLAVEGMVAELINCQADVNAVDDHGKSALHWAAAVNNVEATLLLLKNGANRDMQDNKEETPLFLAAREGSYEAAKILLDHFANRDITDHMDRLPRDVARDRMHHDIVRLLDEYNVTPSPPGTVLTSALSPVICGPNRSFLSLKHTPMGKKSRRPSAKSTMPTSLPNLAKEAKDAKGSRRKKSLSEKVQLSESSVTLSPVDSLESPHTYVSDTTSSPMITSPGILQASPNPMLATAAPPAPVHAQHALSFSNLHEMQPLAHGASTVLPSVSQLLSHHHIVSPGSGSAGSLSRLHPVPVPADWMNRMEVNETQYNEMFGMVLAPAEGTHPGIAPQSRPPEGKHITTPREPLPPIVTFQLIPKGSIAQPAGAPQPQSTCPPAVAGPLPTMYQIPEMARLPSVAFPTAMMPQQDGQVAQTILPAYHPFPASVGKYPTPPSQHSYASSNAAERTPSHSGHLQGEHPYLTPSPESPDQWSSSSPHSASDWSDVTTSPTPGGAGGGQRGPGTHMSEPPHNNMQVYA

As to `N[C@@H](Cc1ccccc1)C(=O)NCc1cn(Cc2ccccc2)nn1`, the composite z-score is 0.231 in [1]; 0.595 in test [2]; -0.0465 in test [3]; 0.157 in test [4]; 0.108 in test [5]; -0.191 in test [6]. Further, the composite z-score is 1.04 in test [7], 0.145 in test [9] and -0.0296 in test [10]. The z-score in test [8] was 0.46 (inactive).

Turning to `CCN(CC)c1ccc(N2CC=CC34O[C@@H]5/C=C\CCCOC(=O)C5[C@H]3C(=O)N(C(C)CO)[C@@H]4C2=O)cc1` (stereo not given in full), the composite z-score was -0.136 in [1]; -0.207 in test [2]; -0.175 in test [3]; -0.136 in test [4]; -0.0693 in test [5]; 1.87 in [6]. In addition, the values for the composite z-score in [7], in [9] and in test [10] were 1.31, -0.285 and -0.236, respectively. Further, the z-score in [8] is -0.768 (inactive).

Take `COC(=O)[C@@H]1N=C(c2ccc(OCCCO)cc2)O[C@@H]1C`: the composite z-score in test [1] was 0.0684; in test [2], 0.331; in test [3], -0.0627; in [4] it was 0.509; in test [5] it was 0.108; in [6] it was -0.519. In addition, the composite z-score in [7] was determined as 0.155; in test [9] it was 0.195; in test [10] it was 0.0139. Besides, in [8], the z-score was 5.05 (inactive).

For `[N-]=[N+]=Nc1ccccc1C[C@]1(C(=O)O)COC(c2ccc(OCCCO)cc2)=N1`, the composite z-score in [1] was 0.326; in test [2] it was -1.1; in test [3], -0.11; in test [4], 0.518; in test [5], 0.194; in test [6], 0.614. The composite z-score in test [7] is 1.19; in [9], 0.205; in [10] it was 0.419. The z-score in test [8] was 5.78 (inactive).

In the case of `CCCN1C(=O)[C@]2(Cc3ccccc31)N=C(c1ccc(OCCCO)cc1)O[C@@H]2c1ccccc1`, the composite z-score is 0.552 in test [1]; 0.176 in test [2]; 0.0732 in test [3]; -0.139 in test [4]; 0.118 in test [5]; 1.3 in test [6]. In addition, the composite z-score in test [7] amounted to 1.23; in [9] it was 0.311; in test [10], 0.22. Also, in test [8], the z-score is -1.9 (inactive).

Take `O=C1OCCC=C[C@H]2OC34C=CCN(c5ccc6ccccc6c5)C(=O)[C@H]3N(CCCO)C(=O)[C@@H]4C12` (stereo not given in full): the composite z-score in [1] is 0.796; in test [2] it was -2.38; in [3] it was -0.258; in [4] it was -0.736; in [5], -2.08; in test [6], -0.962. For the same compound, the composite z-score was -0.948 in test [7], -0.723 in test [9] and -0.134 in test [10]. Besides, the z-score in [8] is -0.0625 (inactive).

As to `NC(=O)NCC#Cc1ccc2c(c1)[C@]1(C(=O)N2)[C@H](c2ccccc2OCCO)N2[C@H](c3ccccc3)[C@H](c3ccccc3)OC(=O)[C@H]2[C@@H]1C(=O)NC[C@H](O)c1ccccc1`, the composite z-score was -0.0058 in test [1]; 1.37 in [2]; -0.085 in [3]; 0.262 in test [4]; -0.667 in test [5]; 0.319 in test [6]. Moreover, the composite z-score is -0.32 in [7], -0.312 in test [9] and -0.122 in [10]. Moreover, the z-score in [8] was -0.308 (inactive).

`O=C(NCc1ccc(F)cc1)[C@H]1C[C@H]2C(=O)NCC(=O)N2[C@H]1c1ccc(O)cc1`: the composite z-score in [1] is 0.505; in [2] it was 0.6; in test [3], -0.0224; in test [4], -0.162; in test [5] it was -0.336; in test [6], 0.964. Also, the composite z-score in [7] worked out at 1.3; in [9], 0.101; in test [10], 0.12. Besides, the z-score in [8] is -0.428 (inactive).

Regarding `O=C1O[C@@H](c2ccccc2)[C@@H](c2ccccc2)N2[C@@H](c3ccc(OCCO)cc3)[C@]3(C(=O)Nc4ccc(C#CC5=CCCCC5)cc43)[C@@H](C(=O)NC[C@H](O)c3ccccc3)[C@H]12`, the composite z-score in test [1] is -0.94; in test [2], 0.297; in [3], -0.0384; in [4] it was 0.6; in test [5], 1.48; in [6] it was 0.655. The composite z-score was 1.13 in test [7], 0.126 in [9] and -0.142 in test [10]. The z-score in test [8] was 2.03 (inactive).

For `CC(C)C(O)C1C=CC2C(=O)N(c3ccccc3)C(=O)C2N1Nc1ccccc1` (stereo not given), the composite z-score is -0.393 in test [1]; 0.466 in test [2]; 0.0293 in [3]; 0.79 in [4]; 1.49 in [5]; 1.24 in test [6]. Further, the values for the composite z-score in [7], in test [9] and in [10] were 1.39, 1.53 and 0.158, respectively. Moreover, the z-score in test [8] was 0.33 (inactive).

On to `CCCCC(CC)C(O)C1C=CC2C(=O)N(c3ccccc3)C(=O)C2N1Nc1ccccc1F` (stereo not given), for which the composite z-score was 0.0758 in test [1]; 0.39 in test [2]; 0.151 in [3]; 0.972 in test [4]; 1.54 in [5]; -0.144 in test [6]. Further, the composite z-score is 1.21 in test [7], 0.727 in test [9] and -0.123 in test [10]. In test [8], the z-score was 0.39 (inactive).

`CC1CC/C=C\[C@H]2OC34C=CCN(Cc5ccccc5)C(=O)[C@H]3N(C(CO)C(C)C)C(=O)[C@@H]4C2C(=O)O1` (stereo not given in full): the composite z-score in [1] was 0.342; in test [2] it was -0.153; in test [3] it was -0.049; in test [4], -0.0095; in [5] it was -0.68; in test [6], 0.491. Further, the composite z-score was 1.39 in [7], -0.368 in test [9] and -0.0169 in [10]. For the same compound, the z-score in [8] was 1.32 (inactive).

`COC(=O)[C@]1(CCS(=O)(=O)c2ccccc2)N=C(c2ccc(OCCCO)cc2)O[C@@H]1c1ccccc1N=[N+]=[N-]`: the composite z-score in [1] came to 0.48; in test [2], 0.619; in test [3] it was 0.136; in test [4], 0.898; in [5], 1.53; in test [6], 1.79. Moreover, the figures for the composite z-score in test [7], in [9] and in test [10] were 1.37, 1.15 and 0.0102, respectively. In addition, the z-score in test [8] was 1.89 (inactive).

For the compound `C=CCC(OC(C)=O)[C@@H]1[C@@H](N(Cc2cc3ccccc3o2)C(=O)Cc2ccc(F)cc2)c2cc(OCCCO)ccc2N1C(=O)Cc1ccc2ccccc2c1` (stereo not given in full), the composite z-score in [1] was -0.367; in test [2] it was -0.804; in test [3], -0.017; in test [4] it was -0.469; in test [5], -0.665; in [6] it was -0.436. Moreover, the composite z-score in test [7] is 0.112; in [9], 0.0652; in test [10], -0.306. In addition, the z-score in [8] is -1.47 (inactive).

The values above are taken from PubChem BioAssay.
